From PubChem BioAssay
Most compounds without a hit are left out; they make up all but 19% or so of the library.
Shiga inhibitor: blocks Shiga toxin action in Vero cells | Vero cells, Shiga toxin protein synthesis inhibition reporter | inhibition, % at 38.7 µM | 290,000 compounds, 9.2% hits; in the data active means inhibition mostly above about 28%, no sharp cut-off; inactive means mostly below about 43%; further: 0% is about no effect
AMA1-RON2 inh: disrupts binding of P. falciparum AMA1 to RON2. AlphaScreen AMA1-biotinylated RON2 peptide binding. Potency, µM (top dose mostly 58.2 µM), without a hit: top-dose activity change, negative = inhibition, usual class: inhibitors. 360,000 compounds, 0.2% hits. AID 720542;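 further: potency means the concentration at half of the fitted maximal effect; 0% = vehicle wells and -100% = peptide control; nearly all actives have a fitted effect of over 45% in size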
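AMA1 (3D7) with his tag at 25 nM final met compounds first, then biotinylated RON2 peptide at 25 nM; detection used donor plus acceptor beads, 10 µg/mL apiece, read by AlphaScreen after 30 min at room temperature.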
CHX counter: counter-screen for Shiga toxin inhibitors: cycloheximide protein synthesis inhibition; cell reporter, cycloheximide protein synthesis inhibition counterscreen; max response, %; 300,000 compounds, 12% hits; AID 2314; in the data active means max response mostly above about 13%, no sharp cut-off; inactive means mostly below about 14%; further: read at 38.3 µM for the half of the compounds with a filed dose; 0% is about no effect
Pf growth 48h: P. falciparum growth inhibition at 48 hours (one generation) | P. falciparum luciferase growth in erythrocytes, 48 h | Potency, µM (titrated, usually from 28.7 µM), for the others: top-dose activity change, negative = inhibition, hits mostly inhibitors | 310,000 compounds, 5.9% hits | AID 504832; further: potency means the concentration at half of the fitted maximal effect; on the % scale 0 is the no-effect control and ±100 the full control effect
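Firefly luciferase activity from engineered P. falciparum reports growth; inhibitors lower the luminescent signal. Cultures contained 2% hematocrit erythrocytes at 0.1% final parasitemia.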
SARS PLpro yeast: SARS-CoV PLP inhibition in yeast | S. cerevisiae expressing SARS-CoV PLpro, growth rescue | Potency, µM (doses to about 32.9 µM), inactives show at the highest dose activity, positive = growth rescue, most hits filed as activators | 330,000 compounds, 0.19% hits | AID 485353; calls by dose curve; further: potency means the concentration at half of the fitted maximal effect; 0% is about no effect; nearly all actives have a fitted effect of over 55% in size
Pf growth 96h: P. falciparum growth inhibition at 96 hours; P. falciparum luciferase reporter growth, 96 h; Potency, µM (highest dose often 28.7 µM), without a hit: at the highest dose activity change, negative = inhibition, hits mostly inhibitors; 320,000 compounds, 6.9% hits; further: potency means the concentration at half of the fitted maximal effect; on the % scale 0 is the no-effect control and ±100 the full control effect
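P. falciparum expressing integrated firefly luciferase, in erythrocytes at 2% hematocrit, 0.05% parasitemia, incubated with compounds 96 h at 37 C, 5% CO2. Growth inhibition read as loss of luminescence; two-generation exposure targets delayed-death apicoplast inhibitors.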
The depositor's hits bear a star; ? = inconclusive; nt = not tested or not shown. Unless noted, the call rests on the fitted dose curve; in most records, active means well fitted curve in the direction sought with a large enough effect; inconclusive means small, poorly fitted or top-dose-only effect, or another doubt; inactive means no such curve, though single readings can be large; an effect the other way counts as inactive or inconclusive.

SMILES	Shiga inhibitor	AMA1-RON2 inh	CHX counter	Pf growth 48h	SARS PLpro yeast	Pf growth 96h
Cc1ccc(C2(C)NC(=O)N(CC(=O)NCc3cccc(Cl)c3)C2=O)cc1 (stereo not drawn)	-20	7%	-6	?	1%	-3%
Cc1ccccc1C1NC(=S)NC2=C1C(=O)CCC2 (stereo not drawn)	-4	-7%	-1	-23%	-2%	9%
COc1ccc(C(=O)/C=C/Nc2ccc(S(=O)(=O)Nc3ncccn3)cc2)cc1	38	nt	20*	4%	-12%	50%
Clc1ccc(C(c2nnnn2C2CCCC2)N2CCSCC2)cc1 (stereo not drawn)	-4	-7%	-2	-23%	-16%	80%
CC(C)c1ccc(NC(=O)C2CCC(CNC(=O)[C@@H]3Cc4ccccc4CN3)CC2)cc1 (stereo partly drawn)	17	-7%	15*	?	-3%	-5%
COc1cccc(/C=C/C(=O)NNC(=O)c2ccncc2)c1	nt	139%	nt	-15%	4%	3%
COc1ccc(CNC(=O)c2ccccc2NC(=O)C2=C(C)OCCS2)cc1	nt	-12%	nt	nt	nt	nt
O=C(Nc1cccc(C(F)(F)F)c1)c1scc2c1OCCO2	36	-1%	38*	49%	-5%	?
CC(=O)Nc1ccc(C(=O)OCC(=O)c2cccc([N+](=O)[O-])c2)cc1	-11	4%	3	16%	-9%	1%
CCOC(=O)C1=C(COC(=O)c2ccco2)NC(=O)NC1CC (stereo not drawn)	nt	15%	nt	6%	1%	23%
O=C(CC1=NCCNC(c2ccccc2)C1)c1ccccc1O (stereo not drawn)	36*	15%	32*	2%	5%	?
O=C(Nc1ccc(N2CCN(C(=O)c3ccco3)CC2)cc1)c1ccc(F)cc1	3	-9%	-2	0%	11%	66%
O=C(NC(=S)Nc1ccc(O)cc1)c1ccccc1Cl	48	59%	34*	99%	-2%	-4%
Cc1ccc(N=Cc2c(O)c3ccccc3n(C)c2=O)cc1	59	103%	14*	8%	0%	0%
C=C1CC2C(=O)N(Cc3ccccc3)C(C(=O)O)C1N2C(=O)OC(C)(C)C (stereo not drawn)	10	nt	-1	nt	nt	nt
COC(=O)CN1C(c2ccc(Cl)cc2)=Nc2ccc(Cl)cc2C1c1ccccc1 (stereo not drawn)	12	-7%	5	2.6µM*	-81%	3.3µM*
O=C(Nc1ccc(Cl)cc1)c1cc2c(cc1O)[nH]c1ccccc12	39	-12%	5	10µM*	-5%	?
CNS(=O)(=O)c1ccc(OC)c(-c2nnc3c4ccccc4c(C)nn23)c1	-9	9%	-5	?	-3%	?
Cn1c(-c2ccccc2[N+](=O)[O-])[n+](C)c2ccccc21	8	2%	1	10µM*	1%	4.1µM*
NC(=S)N/N=C/c1ncc(C(F)(F)F)cc1Cl	11	67%	0	1.5µM*	9%	3.3µM*
Cc1ccc(S(=O)(=O)n2nc(OC(=O)c3c(-c4ccccc4Cl)noc3C)cc2N)cc1	-2	-13%	-4	11%	5%	2.1µM*
CCc1ccc(C(O)(C(C)C)C(CN2CCOCC2)c2ccccc2)cc1 (stereo not drawn)	-3	-11%	-2	5.2µM*	-6%	-1%
CCOC(=O)C1CCCN(Cc2nc(CC3CC3)no2)C1 (stereo not drawn)	46	-16%	12	32%	1%	3%
O=C(NCc1ccccn1)Nc1cc(Cl)cc(Cl)c1	-10	1%	-1	?	3%	126%
O=C(Nc1ccc(Nc2ccccc2)cc1)Nc1ccccc1Cl	97*	-24%	41*	102%	-6%	105%
SMILES	Shiga inhibitor	AMA1-RON2 inh	CHX counter	Pf growth 48h	SARS PLpro yeast	Pf growth 96h
CCC(C)/C=C(C)/C=C/C1=CC2=C(Cl)C(=O)C(C)(OC(C)=O)C(=O)C2=CO1 (stereo not drawn)	24	?	11*	?	5%	9.3µM*
CC(C)c1ccc(C(=O)NC(=S)Nc2ccc3[nH]c(=O)[nH]c3c2)cc1	5	29%	-2	-23%	0%	32%
COc1ccc(CC(=O)Nc2ccc(C(=O)Nc3nccs3)cc2)cc1OC	30	10%	9	?	0%	18%
COc1nc(C)ccc1-c1noc(-c2cccnc2)n1	nt	-4%	19*	0%	-1%	0%
CCOC(=O)C(C)Sc1nc2c(c(=O)[nH]c(=O)n2C)n1Cc1ccc(Cl)cc1 (stereo not drawn)	-9	-11%	-2	?	2%	?
CCC(c1nnnn1Cc1ccco1)N(CCc1ccccc1)Cc1cc2cc(C)ccc2[nH]c1=O (stereo not drawn)	-17	-2%	-7	13µM*	4%	314%
Cc1ccc(S(=O)(=O)NCC(=O)OCc2cc(=O)oc3cc(C)ccc23)cc1	nt	0%	nt	-8%	2%	1%
CC(Sc1ccccc1)C(=O)NCC(c1ccco1)N1CCCCC1 (stereo not drawn)	nt	28%	nt	?	-3%	?
COc1ccc(C(=O)NN=C2CCCC2)c(OC)c1	28	41%	20*	23%	-5%	?
Cc1ccc(C(=O)N/C(=C/c2cccs2)C(=O)NCc2ccco2)cc1	-2	26%	7	-3%	-19%	0.52µM*
CN(C(=O)COC(=O)c1ccc2c(c1)OCCO2)C1CCCCC1	nt	-5%	nt	12%	5%	39%
Cc1cccc(CN(C)C[C@H]2OCc3cnnn3CCCC(=O)N([C@@H](C)CO)C[C@@H]2C)c1	nt	7%	nt	nt	nt	nt
Cc1c(/C(O)=C2\C(=O)C(=O)N(CCN(C)C)C2c2cccs2)cnn1-c1ccccc1 (stereo not drawn)	16	5%	19*	8%	1%	13µM*
COc1cccc(NC(=O)CS(=O)(=O)Cc2nc(-c3ccc(C)cc3)oc2C)c1	-4	-2%	-8	0%	14%	?
Cc1ccc(NC(=O)C2CCC(CNC(=O)[C@@H]3Cc4ccccc4CN3)CC2)cc1 (stereo partly drawn)	-8	6%	8	?	-6%	?
CCC(=O)Nc1cccc2cccnc12	27	-5%	5	7%	1%	18%
Cc1cc(NC(=O)COC(=O)c2n[nH]c3ccccc23)no1	31	-1%	20*	19%	13%	42%
CCCCn1c(SCC(=O)NC(C)CC)nc2ccc(N3CCOCC3)cc2c1=O (stereo not drawn)	21	0%	2	?	8%	?
